Screens deposited in PubChem BioAssay by several laboratories.
Shown are actives, neighbours in structure and some others; about 1.4% of the full set was active somewhere.
MsrA inh: inhibits bovine methionine sulfoxide reductase A. purified bovine MsrA, absorbance read-out. inhibition, % at 15.5 µM. actives 0.75% (n = 360,000)
pCIP destab: lowers stability of the mouse p/CIP coactivator protein | Q05BA5 | F442A p/CIP-EGFP cells, EGFP fluorescence, 16 h | decrease of EGFP signal, % at 10 µM | actives 0.01% (n = 290,000) | AID 1984;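 active = EGFP signal decrease of at least 30% at 10 µM or well 3 SD below plate mean, unless failing retest; inactive = the rest, including hits failing retest or dose response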
Target sequence (Q05BA5 1-1403): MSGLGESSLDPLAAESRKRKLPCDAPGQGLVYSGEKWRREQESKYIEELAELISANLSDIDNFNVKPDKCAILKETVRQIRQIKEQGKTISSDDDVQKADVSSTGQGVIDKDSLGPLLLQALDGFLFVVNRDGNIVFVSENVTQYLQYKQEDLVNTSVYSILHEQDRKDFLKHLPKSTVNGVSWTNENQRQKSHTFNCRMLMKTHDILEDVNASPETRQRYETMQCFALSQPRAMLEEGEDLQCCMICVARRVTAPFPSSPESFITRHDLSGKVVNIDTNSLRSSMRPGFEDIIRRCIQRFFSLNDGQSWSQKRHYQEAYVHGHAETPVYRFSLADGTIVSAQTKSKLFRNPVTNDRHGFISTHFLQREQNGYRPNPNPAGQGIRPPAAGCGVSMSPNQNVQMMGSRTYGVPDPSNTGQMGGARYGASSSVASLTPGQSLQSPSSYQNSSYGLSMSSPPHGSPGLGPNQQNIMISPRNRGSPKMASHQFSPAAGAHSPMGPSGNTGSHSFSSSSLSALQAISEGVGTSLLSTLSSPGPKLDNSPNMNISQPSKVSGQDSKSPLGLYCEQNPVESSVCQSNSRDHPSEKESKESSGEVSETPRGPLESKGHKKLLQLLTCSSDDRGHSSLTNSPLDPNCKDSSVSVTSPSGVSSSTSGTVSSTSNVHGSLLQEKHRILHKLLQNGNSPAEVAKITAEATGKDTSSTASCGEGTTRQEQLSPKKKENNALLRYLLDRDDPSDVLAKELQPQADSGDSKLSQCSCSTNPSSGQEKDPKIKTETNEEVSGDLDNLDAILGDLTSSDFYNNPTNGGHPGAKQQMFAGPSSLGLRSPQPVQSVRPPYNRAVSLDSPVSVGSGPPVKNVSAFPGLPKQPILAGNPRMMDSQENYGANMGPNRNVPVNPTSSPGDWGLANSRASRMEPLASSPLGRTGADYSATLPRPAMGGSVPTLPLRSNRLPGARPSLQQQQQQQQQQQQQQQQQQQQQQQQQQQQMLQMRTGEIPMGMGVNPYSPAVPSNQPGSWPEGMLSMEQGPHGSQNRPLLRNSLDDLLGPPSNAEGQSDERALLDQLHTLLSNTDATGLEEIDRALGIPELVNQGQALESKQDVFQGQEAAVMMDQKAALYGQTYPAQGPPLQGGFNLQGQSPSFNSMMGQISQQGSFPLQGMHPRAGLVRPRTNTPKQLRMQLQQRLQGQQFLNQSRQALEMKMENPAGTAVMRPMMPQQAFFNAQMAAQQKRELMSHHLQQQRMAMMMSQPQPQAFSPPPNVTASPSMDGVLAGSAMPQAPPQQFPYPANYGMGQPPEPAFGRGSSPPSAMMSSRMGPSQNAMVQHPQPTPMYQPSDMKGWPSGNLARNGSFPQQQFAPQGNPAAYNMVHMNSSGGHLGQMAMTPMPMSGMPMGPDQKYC
bovine MsrA act: bovine methionine sulfoxide reductase A activation; AID 602163; actives 0.3% (n = 360,000); purified bovine MsrA, absorbance read-out; activation, % at 10.6 µM; in the data active = activation above about 7.5%
14-3-3 Bad inh: disrupts binding of bovine 14-3-3 zeta to phospho-Bad peptide; P63103; TR-FRET 14-3-3zeta/Dy647-pBad peptide displacement, 1 h; inhibition, % at 21.7 µM; actives 0.71% (n = 220,000);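 active = inhibition above about 70%, limit read from the data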
MsrA conf: confirmation of bovine MsrA inhibitors | shares compounds with MsrA inh | purified bovine MsrA, absorbance read-out | inhibition, % at 15.5 µM | actives 41% (n = 2,300);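 note: coupled to thioredoxin reductase with NADPH and selenocystamine and DMSO as substrate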
Each line names hits and unclear results; the compound was inactive in the other large screens (follow-up assays come after a bar, where shown). Cut-off read from the data, not from the text of the source, unless noted: active = inhibition above about 4.5%; inactive = the rest.

C=CCN1C(=O)C(CC(=O)O)S/C1=N/N=C/c1ccc(N(CC)CC)cc1 (stereo not drawn)	MsrA inh 5.0 (no result: pCIP destab, 14-3-3 Bad inh) | MsrA conf inactive
COC(=O)c1ccc(Nc2cc(C)nc3ccc(C)cc23)cc1	none
CN1CCN(C(=O)C[C@@H]2C[C@H]3c4cc(NC(=O)c5cccnc5)ccc4O[C@H]3[C@H](CO)O2)CC1	none (no result: pCIP destab, 14-3-3 Bad inh)
CCN1C=C(C(=O)OC)C(c2cccc(OC)c2OC)C(C(=O)OC)=C1	none
Nc1c(C(=O)O)sc2nc3c(cc12)CCCC3	none
CCN(CC)c1ccc(/C=N/NC(=O)c2ccco2)cc1	MsrA inh 5.2 | MsrA conf inactive
CC(Nc1cc(N2CCOCC2)ccc1[N+](=O)[O-])c1ccccc1 (stereo not drawn)	MsrA inh 30 | MsrA conf 21
COC(=O)c1ccc(S(=O)(=O)N2CCCN(Cc3cccc(Br)c3F)CC2)n1C	MsrA inh 15 | MsrA conf 11
O=C(N/N=C/c1ccc(N2CCOCC2)cc1)c1ccc(O)cc1	MsrA inh 5.6 | MsrA conf 4.8
CC(C)CCNC(=O)[C@@H](Cc1ccccc1)NC(=O)[C@H]1O[C@@H](n2ccc(=O)[nH]c2=O)[C@H](O)[C@@H]1O	none (no result: pCIP destab, bovine MsrA act, 14-3-3 Bad inh)
C/C(NCc1ccccc1)=C(\C#N)C(=O)NCc1ccccc1	none
Cc1ccc(N(C)S(=O)(=O)c2c[nH]c3ccc([N+](=O)[O-])cc23)cc1	MsrA inh 5.8 (no result: 14-3-3 Bad inh) | MsrA conf inactive
COC(=O)c1cc(=O)n(Cc2ccco2)c(=Nc2ccccc2)s1	none (no result: pCIP destab, bovine MsrA act, 14-3-3 Bad inh)
CCn1c(C)nc2cc(C(=O)N/N=C/c3ccc(OC)c(O)c3)ccc21	MsrA inh 7.5 | MsrA conf 4.7
COc1cc(NC(=O)/C=C/c2ccccc2)c(C(=O)O)cc1OC	MsrA inh 4.7 | MsrA conf inactive
Cc1occc1C(=O)N/N=C/C=C/c1ccccc1	MsrA inh 5.5 | MsrA conf 5.1
CC(C)C(NC(=O)Cc1ccccc1)C(=O)N1CCN(c2cccc(Cl)c2)CC1 (stereo not drawn)	none (no result: pCIP destab, 14-3-3 Bad inh)
CC1(C)Cc2nc(N3CCCC3)c(C#N)cc2CO1	MsrA inh 8.7 | MsrA conf 5.4
CCCCc1c(-c2ccccc2OC)ncn1Cc1ccccc1Cl	none (no result: pCIP destab, bovine MsrA act, 14-3-3 Bad inh)
COc1ccc(/C=C/C(=O)OCC(=O)Nc2ccc(S(N)(=O)=O)cc2)cc1OC	MsrA inh 4.8 | MsrA conf inactive
Nc1nc(=S)c2ncn([C@@H]3O[C@H](CO)[C@@H](O)[C@H]3O)c2[nH]1	none (no result: pCIP destab, 14-3-3 Bad inh)
O=C1CCN(Cc2ccccc2)S(=O)(=O)c2c(F)cc(F)cc21	none (no result: pCIP destab, 14-3-3 Bad inh)
Cc1ccc(-c2nc(=S)c3c(n2Cc2ccco2)CC(C)(C)OC3)cc1	none (no result: MsrA inh)
C/C(CCCO)=N/Nc1ccc([N+](=O)[O-])cc1[N+](=O)[O-]	MsrA inh 13.8 | MsrA conf 7.0
CCn1c(C)nc2cc(C(=O)N/N=C/c3ccc(O)cc3)ccc21	MsrA inh 5.0 | MsrA conf inactive
N#C/C(=C/Nc1ccccc1)c1ccsc1	MsrA inh 4.8 | MsrA conf inactive
COc1ccccc1NC=C1C(=O)OC(C)(C)OC1=O	MsrA inh 5.5 | MsrA conf inactive
CN(C)c1ccc(/C=N/NC(=O)CNC(=O)/C=C/c2ccco2)cc1	MsrA inh 6.7 (no result: 14-3-3 Bad inh) | MsrA conf 7.1
CC1CC(C)CN(C(=O)c2cc3ccccc3o2)C1 (stereo not drawn)	none (no result: pCIP destab, 14-3-3 Bad inh)
CN(C)c1ccc(/C=N/N=C2/SC(CC(=O)O)C(=O)N2c2ccc(O)cc2)cc1 (stereo not drawn)	MsrA inh 5.4 | MsrA conf 5.0
O=[N+]([O-])c1cccc(-c2ccc(/C=N/Nc3nc(N4CCCCC4)nc(N4CCCCC4)n3)o2)c1	none
COc1ccc(/C=C2\SC(N)=NC2=O)cc1Br	MsrA inh 4.7 (no result: 14-3-3 Bad inh) | MsrA conf inactive
COC(=O)CNC(=O)c1ccc(=O)oc1	MsrA inh 5.8 | MsrA conf 5.3
COc1cc(/C=N/NC(=O)c2ccc3nc[nH]c3c2)ccc1O	none
CC(C)(CNC(=O)c1cc2c(s1)CCCC2)N1CCOCC1	none (no result: pCIP destab, 14-3-3 Bad inh)
CCc1ccc(C2CC(c3ccccc3)Nc3nc(N)nn32)cc1 (stereo not drawn)	none
CCNC(=O)O[C@@H]1C=C[C@@H](C#Cc2ccc(C(C)(C)C)cc2)O[C@@H]1COC(C)=O	none (no result: pCIP destab, bovine MsrA act, 14-3-3 Bad inh)
CCCNC(=O)COC(=O)/C=C/c1ccc(C)o1	MsrA inh 5.8 | MsrA conf 5.5
CCOC(=O)CSc1nc2sc3c(c2c(=O)n1-c1ccc(OC)cc1)CCN(C)C3	none (no result: 14-3-3 Bad inh)
